biological target: Apoptosis regulator Bcl-2 (Homo sapiens) (UniProt P10415); experiment: Bcl-2 Bim peptide interaction hit potency – biochemical, dose response, multiplexed HTS hits, confirmation (AID 2075); conditions: bead-based flow cytometry, Bim peptide-Bcl-2 binding; series mostly up to 100 µM; inhibition of binding: at the top concentration
Sequence (P10415 whole entry, looked up): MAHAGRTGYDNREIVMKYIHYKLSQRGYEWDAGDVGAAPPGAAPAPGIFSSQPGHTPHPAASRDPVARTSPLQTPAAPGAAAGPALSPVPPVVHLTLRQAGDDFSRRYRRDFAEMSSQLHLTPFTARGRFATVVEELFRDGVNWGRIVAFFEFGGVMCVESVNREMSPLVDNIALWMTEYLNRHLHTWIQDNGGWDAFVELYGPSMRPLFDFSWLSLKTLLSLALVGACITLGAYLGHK

Inhibition of binding, inactive:
COc1ccc(N2C(=O)C(Cl)=C(NC3C(=O)N(c4ccccc4)N(C)C3C)C2=O)cc1 (configuration not stated) 7.79
CCN1C(=O)/C(=C\C=C2/C=CC=CN2CC)SC1=S 10
COc1cc(CNc2ccc3[nH]c(=O)[nH]c3c2)cc(Br)c1OCC(=O)NC(C)(C)C 5.93
CCOc1ccccc1CNc1ccc(O)cc1 8.87
COc1cc(N=C2SSNC2Cl)c(OC)cc1Cl (configuration not stated) 29.2
CCN(CC)c1ccc(NC(=O)COc2ccccc2C)cc1S(=O)(=O)Nc1ccccc1OC -2.61
CC(=O)Nc1ccc(-n2cc(-c3ccccc3)[nH]c2=S)cc1 -2.08
CCN(CC)c1ccc(NC(=O)c2ccccc2Br)cc1S(=O)(=O)Nc1ccccc1OC -5.4
COc1ccccc1-n1c(-c2ccccc2)c[nH]c1=S 3.39
C=CS(=O)(=O)c1sc(Cl)c(N2CCOCC2)c1[N+](=O)[O-] 33.7
S=c1[nH]cc(-c2ccccc2)n1-c1ccccc1 3.09
Cc1ccc(-c2cc(-c3ccc(F)cc3)c(C#N)c(N)n2)o1 5.04
O=c1c2c(n3nnnc3n1Cc1ccccc1)-c1ccccc1CC21CCCC1 5.06
Oc1ccc(NCc2ccccc2OCc2ccccc2)cc1 0.638
O=C1/C(=C\c2ccco2)NC(=S)N1c1ccccc1 15.2
COc1ccc(N2C(=O)C(Cl)=C(Oc3cccc(OC)c3)C2=O)cc1 -0.371
CNC(CC(=O)c1ccc([N+](=O)[O-])cc1)C(Cl)(Cl)Cl (configuration not stated) 7.69
O=C1c2ccccc2C(=O)N1CN(C(=O)COc1ccc(Cl)cc1Cl)c1cccc(F)c1 -1.03
O=C1C(Cl)=C(N2CCN(c3ccccc3[N+](=O)[O-])CC2)C(=O)c2ccccc21 24.7
Cc1nnc(Sc2cc(NCCO)c([N+](=O)[O-])c3nonc23)s1 19.9
O=C(/C=C/c1ccc(-c2ccccc2[N+](=O)[O-])o1)c1ccccc1 9.32
Cc1ccc(-c2cc(-c3ccc(C)o3)nc(N)c2C#N)cc1 8.62
CCN(CC)c1ccc(NC(=O)c2ccccc2F)cc1S(=O)(=O)Nc1ccccc1OC -0.748
Cc1ccc(-c2cc(C(=O)Nc3nccs3)c3ccccc3n2)o1 14
Cc1cc(-c2cc(-c3ccc(Cl)cc3)nc(N)c2C#N)co1 8.08
O=C(Nc1nnc(COc2ccc(Cl)cc2)s1)c1ccco1 5.1
CNC1CCC(Br)CC(C(=O)/C=C/c2cccc(OC)c2OC)C1=O (configuration not stated) 45.8

From PubChem BioAssay AID2075 (NMMLSC, 2009)
